Experiment [1] can be described thus: yeast TOR pathway RPL19A-GFP modulators, primary screen, cell-based, S. cerevisiae, multiplex flow cytometry (AID 1862; in the data active = percent of DMSO control GFP below about 86%;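 note: lower values mimic rapamycin by blocking the RPL19A rise seen in DMSO cells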). The note with it: S. cerevisiae RPL19A-GFP strain, flow cytometry fluorescence, 3 h; at 10 µM; stronger effect = lower value. For orientation: Flow cytometry measures light scatter and fluorescence of single cells or particles in a stream.
A short description of experiment [2]: modulators of MEP2-GFP levels in yeast, primary screen, S. cerevisiae, multiplex flow cytometry (AID 1867;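 active = GFP response, as percent of the DMSO control, above the screen-wide mean plus 3 SD, about 139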;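 note: median GFP channel fluorescence of barcode-gated MEP2-GFP cells measured by flow cytometry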). Particulars: S. cerevisiae MEP2-GFP strain, 3 h, at 10 µM, stronger effect = higher value, 100% means same as DMSO wells.
A short description of experiment [3]: modulators of CIT2-GFP expression in yeast, primary screen, S. cerevisiae, GFP fusion, multiplex flow cytometry (AID 1870;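 active = percent response above a set limit, the screen-wide mean plus 3 SD, cut at about 130% in these data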;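 note: barcoded CIT2-GFP strain pooled with four other GFP strains with rapamycin as positive control; median GFP fluorescence per well over plate mean of DMSO wells so 100% = DMSO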). Particulars: 3 h, at 10 µM, stronger effect = higher value.
A short description of experiment [4]: modulators of LAP4-GFP expression in yeast, primary screen, S. cerevisiae, multiplex flow cytometry (AID 1873;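 active = GFP signal, as percent of the solvent control, above the screen mean plus 3 SD, about 149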). The note with it: 3 h, at 10 µM, stronger effect = higher value.
Experiment [5] in a line: modulators of AGP1-GFP expression in yeast TOR pathway, primary screen, cell-based, multiplex flow cytometry, S. cerevisiae (AID 1887;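 active = GFP signal above the screen-wide mean plus 3 SD, that is over about 124.5% of the solvent control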;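 note: AGP1-GFP fusion strain of S. cerevisiae within a five-strain barcoded multiplex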). The note with it: 3 h, at 10 µM, stronger effect = higher value.
A short description of experiment [6]: inhibitors of CD8+ T cell-vesicle binding, pilot screen, LFA-1/ICAM-1 modulator project, MLPCN validation set, flow cytometry (AID 2523;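 active = response below a set limit, under 55% cells CD8-positive and vesicle-bound, and CD8 cells' 90th-percentile brightness under 279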;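 for vesicle binding response: mean PE anti-B7-1 fluorescence of CD8+ cells relative to row control; 100% = QL9-loaded vesicles with DMSO vehicle in the same plate row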). Particulars: 2C mouse CD8+ T cells, at 7 µM, stronger effect = lower value; double positive events: measured here: CD8+/vesicle+ event percentage.
Experiment [7] addresses Integrin beta-1 (Homo sapiens) + Integrin alpha-4 (Homo sapiens) (UniProt P13612+P05556). Nature of the experiment: inhibition of HUTS-21 binding to VLA-4, pilot screen, VLA-4 allosteric modulator project, U937 cells, HUTS-21 mAb, flow cytometry, validation set (AID 2674;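 active = inhibition above 50%, about 3 SD of the validation set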;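 note: antibody binding induced by the VLA-4 ligand LDV present at three times its Kd; 0% = LDV ligand with antibody and no compound and 100% = antibody without LDV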). The note with it: HUTS-21 LIBS mAb binding, at 6.7 µM, stronger effect = higher value, binding induced by LDV ligand.

Experiment [8] in a line: superoxide lowering in aged yeast cells, pilot screen, validation compound set (AID 2706;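 active = superoxide response below 65% of plate, a cut near 3 SD across the whole screen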;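 note: yeast exposed to compound for one week at 30 degrees C before staining; 100% = mean of all compound wells on the same plate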). Particulars: S. cerevisiae aging, superoxide DHE fluorescence; at 10 µM; stronger effect = lower value.
The target in experiment [9] is Beta-adrenergic receptor kinase 1 (Homo sapiens) (UniProt P25098). Nature of the experiment: GRK2 binders displacing RNA aptamer, biochemical, validation, human GRK2, bead flow cytometry (AID 488806;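 active = aptamer binding inhibition above 30%, about 3 SD of noise from non-fluorescent compounds; inactive = inhibition at or below 30%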). The note with it: bead-bound GRK2, FAM-aptamer displacement, at 10 µM, stronger effect = higher value.
Experiment [10] deals with Beta-2 adrenergic receptor (Homo sapiens) (UniProt P07550). The experiment can be described thus: beta2AR agonists driving receptor internalization, pilot screen, cell-based, FAP fluorogen, flow cytometry, validation set (AID 504459;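 active = percent response above 42, roughly 3 SD of non-fluorescent test compounds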;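 note: agonist-driven loss of surface beta2AR via internalization measured by FAP dye flow cytometry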). Particulars: Am2.2-beta2AR cells, FAP surface receptor flow cytometry; at 10 µM; stronger effect = higher value.
For experiment [11], the target named is AP-2 complex subunit beta (Homo sapiens) (UniProt P63010). The experiment can be described thus: inhibitors of arrestin peptide binding to AP2, pilot screen, biochemical, validation set, GST-AP2 beads, flow cytometry (AID 504541;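 active = inhibition above 54%, about 3 SD of non-fluorescent compounds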;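 note: AP2 carries R879A mutation and is captured from E. coli lysate; bead-bound FITC arrestin peptide fluorescence measuring arrestin peptide binding to AP2; 0% = DMSO wells and 100% = excess unlabeled arrestin peptide control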). Particulars: FITC arrestin peptide, at 10 µM, stronger effect = higher value, AP2 beta2 appendage fragment, R879A mutant.
Experiment [12] can be described thus: yeast V-ATPase proton transport modulators, S. cerevisiae, pHLuorin, HTS validation (AID 504600; in the data active = response above about 15%;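 note: plate controls were DMSO for no effect and reference compound for full effect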). The note with it: S. cerevisiae pHLuorin cytosolic pH, at 10 µM, stronger effect = higher value.
The subject of experiment [13] is anti-desmoglein-3 scFv antibody binding to human DSG3. The experiment can be described thus: inhibitors of anti-DSG3 scFv binding to DSG3, pilot screen, biochemical, validation compound set, bead-based, flow cytometry (AID 588368;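 active = binding below the plate cutoff, the plate median minus 3 SD, with a reading above zero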;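 note: signal is the median channel fluorescence of bead-bound GFP antibody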). Particulars: Protein G beads, DSG3-Fc, scFv-GFP binding, at 10 µM, stronger effect = lower value.
Experiment [14] can be described thus: inhibitors of fungal efflux pumps CDR1, CDR2, MDR1, pilot screen, validation compound set, multiplex, phenotypic (AID 588506).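 Note: Nile Red retained in cells so higher fluorescence means more efflux inhibition; 0 = negative control wells and 1 = enniatin B 25 µM full block.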 The note with it: S. cerevisiae pump-expressing triplex, Nile Red efflux flow cytometry; at 10 µM; stronger effect = higher value; the pumps come from Candida albicans.
Experiment [15] deals with ATP-binding cassette sub-family B member 6 (Homo sapiens) (UniProt Q9NP58). The experiment can be described thus: ABCB6 transporter inhibitors, pilot screen, K562-ABCB6 cells, flow cytometry, validation set (AID 588550;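 active = inhibition above the screen-wide mean plus 3 SD, about 51%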;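 note: 0% = DMSO wells and 100% = benzethonium chloride 70 µM positive control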). The note with it: K562-ABCB6 porphyrin accumulation, 1 h, at 10 µM, stronger effect = higher value.
The nature of experiment [16]: promoters of myeloid differentiation in arrested cells, primary screen, cell-based, GFP/MAC1 double positive, flow cytometry, validation set (AID 588685;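 active = differentiation response of at least 50%, scaled between solvent and reference control, from cells with both markers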;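 note: compound exposure lasts four days before antibody staining and flow analysis; 0% = DMSO wells and 100% = 5 µM fulvestrant positive control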). Particulars: ER-HoxA9 marrow cells, stronger effect = higher value, normalized: vehicle 0, fulvestrant 100.

Inconclusive results are not listed. The source made the active and inactive calls.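 Rule for the calls, unless noted: active = efflux inhibition above 0.42, the validation set average plus 4 SD; inconclusive = no clear call, values can overlap the other calls; inactive = the rest.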

Chain of Beta-adrenergic receptor kinase 1 (Homo sapiens) (P25098 whole entry, looked up): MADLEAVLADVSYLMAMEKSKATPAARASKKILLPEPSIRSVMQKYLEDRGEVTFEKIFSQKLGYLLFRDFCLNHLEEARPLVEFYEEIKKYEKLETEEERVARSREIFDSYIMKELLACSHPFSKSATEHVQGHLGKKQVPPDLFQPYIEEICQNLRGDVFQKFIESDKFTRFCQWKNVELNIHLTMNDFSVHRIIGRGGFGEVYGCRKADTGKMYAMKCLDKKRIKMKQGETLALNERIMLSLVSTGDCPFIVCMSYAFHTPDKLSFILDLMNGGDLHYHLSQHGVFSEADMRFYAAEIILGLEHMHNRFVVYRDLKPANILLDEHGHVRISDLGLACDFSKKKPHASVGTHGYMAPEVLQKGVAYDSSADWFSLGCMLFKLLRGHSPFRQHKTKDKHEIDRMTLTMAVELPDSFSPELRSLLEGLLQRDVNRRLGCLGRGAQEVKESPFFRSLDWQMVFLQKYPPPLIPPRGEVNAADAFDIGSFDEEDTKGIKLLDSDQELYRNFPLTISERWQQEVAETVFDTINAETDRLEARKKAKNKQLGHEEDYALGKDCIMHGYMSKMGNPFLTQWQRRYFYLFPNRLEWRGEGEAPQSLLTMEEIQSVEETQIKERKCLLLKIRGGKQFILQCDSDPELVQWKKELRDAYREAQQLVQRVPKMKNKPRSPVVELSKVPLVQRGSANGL
Chain of AP-2 complex subunit beta (Homo sapiens) (P63010 whole entry, looked up, the tested form may be a part, one chain of several): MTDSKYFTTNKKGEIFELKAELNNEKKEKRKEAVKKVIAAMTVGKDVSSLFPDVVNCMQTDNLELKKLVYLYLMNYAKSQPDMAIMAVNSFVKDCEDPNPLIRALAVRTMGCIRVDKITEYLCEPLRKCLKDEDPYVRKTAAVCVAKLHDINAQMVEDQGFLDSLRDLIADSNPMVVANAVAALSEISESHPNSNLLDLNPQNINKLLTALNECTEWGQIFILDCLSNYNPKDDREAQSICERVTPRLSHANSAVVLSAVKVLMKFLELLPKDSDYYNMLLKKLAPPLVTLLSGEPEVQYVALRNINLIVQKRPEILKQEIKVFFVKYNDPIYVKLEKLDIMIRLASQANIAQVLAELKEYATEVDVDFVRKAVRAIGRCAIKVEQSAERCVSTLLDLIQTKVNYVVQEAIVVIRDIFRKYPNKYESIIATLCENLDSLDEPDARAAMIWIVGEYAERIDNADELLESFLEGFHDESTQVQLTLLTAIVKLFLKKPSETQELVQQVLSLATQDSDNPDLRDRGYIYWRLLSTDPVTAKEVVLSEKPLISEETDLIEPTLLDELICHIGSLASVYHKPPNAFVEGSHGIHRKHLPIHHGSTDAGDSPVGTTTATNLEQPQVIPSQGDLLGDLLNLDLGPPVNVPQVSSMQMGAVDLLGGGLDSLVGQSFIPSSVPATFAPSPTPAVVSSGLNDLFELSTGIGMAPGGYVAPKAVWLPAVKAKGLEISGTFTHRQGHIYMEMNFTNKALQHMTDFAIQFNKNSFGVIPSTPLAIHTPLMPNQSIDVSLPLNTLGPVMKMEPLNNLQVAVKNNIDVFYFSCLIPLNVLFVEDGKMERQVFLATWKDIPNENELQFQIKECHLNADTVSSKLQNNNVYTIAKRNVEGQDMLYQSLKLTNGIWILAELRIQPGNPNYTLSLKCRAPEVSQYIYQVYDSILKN
Chain of ATP-binding cassette sub-family B member 6 (Homo sapiens) (Q9NP58 whole entry, looked up): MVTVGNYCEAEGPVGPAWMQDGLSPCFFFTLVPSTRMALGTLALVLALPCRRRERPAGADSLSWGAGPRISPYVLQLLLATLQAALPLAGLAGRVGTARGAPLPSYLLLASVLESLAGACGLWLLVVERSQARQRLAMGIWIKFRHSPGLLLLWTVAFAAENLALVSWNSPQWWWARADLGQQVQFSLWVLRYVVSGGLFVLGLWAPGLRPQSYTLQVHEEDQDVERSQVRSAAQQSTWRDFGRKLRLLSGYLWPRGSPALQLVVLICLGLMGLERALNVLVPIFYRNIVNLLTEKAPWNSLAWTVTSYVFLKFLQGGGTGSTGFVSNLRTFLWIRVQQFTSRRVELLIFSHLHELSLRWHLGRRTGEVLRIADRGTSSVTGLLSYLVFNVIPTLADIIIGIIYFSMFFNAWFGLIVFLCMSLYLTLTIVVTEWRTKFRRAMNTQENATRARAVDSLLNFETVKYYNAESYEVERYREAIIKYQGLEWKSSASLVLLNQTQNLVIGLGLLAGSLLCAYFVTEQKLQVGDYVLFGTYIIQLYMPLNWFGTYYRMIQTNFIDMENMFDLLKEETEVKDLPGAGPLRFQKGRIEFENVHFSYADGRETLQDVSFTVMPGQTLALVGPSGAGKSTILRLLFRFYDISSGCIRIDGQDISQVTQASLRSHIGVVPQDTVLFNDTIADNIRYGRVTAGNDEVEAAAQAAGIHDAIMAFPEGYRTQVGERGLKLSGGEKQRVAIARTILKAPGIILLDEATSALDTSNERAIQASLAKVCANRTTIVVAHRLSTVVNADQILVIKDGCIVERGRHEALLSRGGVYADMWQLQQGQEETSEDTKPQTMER
Chain of Integrin beta-1 (Homo sapiens) + Integrin alpha-4 (Homo sapiens) (P05556 whole entry, looked up): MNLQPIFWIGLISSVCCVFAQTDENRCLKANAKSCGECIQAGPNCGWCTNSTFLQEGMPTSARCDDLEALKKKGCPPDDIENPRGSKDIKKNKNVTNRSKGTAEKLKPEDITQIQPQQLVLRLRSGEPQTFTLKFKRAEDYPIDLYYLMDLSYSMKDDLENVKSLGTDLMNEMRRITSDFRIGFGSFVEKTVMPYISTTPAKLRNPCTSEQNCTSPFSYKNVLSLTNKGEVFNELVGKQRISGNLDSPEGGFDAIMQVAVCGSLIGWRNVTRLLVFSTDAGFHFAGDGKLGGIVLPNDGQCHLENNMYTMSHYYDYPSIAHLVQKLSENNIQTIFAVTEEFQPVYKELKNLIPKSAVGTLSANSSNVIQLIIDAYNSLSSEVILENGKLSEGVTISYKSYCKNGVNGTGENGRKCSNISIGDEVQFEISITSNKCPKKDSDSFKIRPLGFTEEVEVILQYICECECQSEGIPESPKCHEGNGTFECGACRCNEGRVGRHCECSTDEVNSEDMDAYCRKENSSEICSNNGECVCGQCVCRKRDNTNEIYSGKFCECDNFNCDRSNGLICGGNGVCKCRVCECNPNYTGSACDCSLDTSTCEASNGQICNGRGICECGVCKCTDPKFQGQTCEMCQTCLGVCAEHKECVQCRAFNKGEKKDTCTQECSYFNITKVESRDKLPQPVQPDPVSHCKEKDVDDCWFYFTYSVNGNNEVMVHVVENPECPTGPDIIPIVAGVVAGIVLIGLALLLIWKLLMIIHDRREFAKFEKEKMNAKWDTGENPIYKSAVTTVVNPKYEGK
Chain of Integrin beta-1 (Homo sapiens) + Integrin alpha-4 (Homo sapiens) (P13612 whole entry, looked up): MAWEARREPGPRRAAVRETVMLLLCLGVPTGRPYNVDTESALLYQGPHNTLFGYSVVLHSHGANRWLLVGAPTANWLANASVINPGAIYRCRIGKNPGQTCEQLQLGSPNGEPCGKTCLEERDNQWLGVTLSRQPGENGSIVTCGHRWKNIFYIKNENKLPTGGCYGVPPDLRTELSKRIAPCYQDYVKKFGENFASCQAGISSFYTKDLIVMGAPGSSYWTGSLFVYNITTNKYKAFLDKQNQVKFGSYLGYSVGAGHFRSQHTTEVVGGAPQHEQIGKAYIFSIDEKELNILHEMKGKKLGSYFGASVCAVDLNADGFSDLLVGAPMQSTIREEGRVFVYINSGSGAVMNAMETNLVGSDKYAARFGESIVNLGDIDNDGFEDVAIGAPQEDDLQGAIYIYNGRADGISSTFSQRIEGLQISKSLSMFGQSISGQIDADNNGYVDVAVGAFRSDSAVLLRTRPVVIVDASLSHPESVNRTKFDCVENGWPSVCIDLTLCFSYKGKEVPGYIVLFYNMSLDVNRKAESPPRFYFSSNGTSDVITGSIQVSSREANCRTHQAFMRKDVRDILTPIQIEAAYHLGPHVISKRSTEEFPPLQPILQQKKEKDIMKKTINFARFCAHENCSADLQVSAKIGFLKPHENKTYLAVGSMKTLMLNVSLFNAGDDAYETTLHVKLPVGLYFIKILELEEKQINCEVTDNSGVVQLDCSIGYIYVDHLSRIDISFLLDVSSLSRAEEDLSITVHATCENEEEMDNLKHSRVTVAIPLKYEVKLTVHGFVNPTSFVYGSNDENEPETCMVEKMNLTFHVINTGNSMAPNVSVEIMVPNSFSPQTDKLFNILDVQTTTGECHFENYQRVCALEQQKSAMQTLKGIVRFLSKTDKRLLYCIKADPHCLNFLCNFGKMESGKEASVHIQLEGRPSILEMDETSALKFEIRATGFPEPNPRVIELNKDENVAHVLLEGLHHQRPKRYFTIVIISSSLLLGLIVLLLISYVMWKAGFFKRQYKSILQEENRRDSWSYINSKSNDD
Chain of Beta-2 adrenergic receptor (Homo sapiens) (P07550 whole entry, looked up): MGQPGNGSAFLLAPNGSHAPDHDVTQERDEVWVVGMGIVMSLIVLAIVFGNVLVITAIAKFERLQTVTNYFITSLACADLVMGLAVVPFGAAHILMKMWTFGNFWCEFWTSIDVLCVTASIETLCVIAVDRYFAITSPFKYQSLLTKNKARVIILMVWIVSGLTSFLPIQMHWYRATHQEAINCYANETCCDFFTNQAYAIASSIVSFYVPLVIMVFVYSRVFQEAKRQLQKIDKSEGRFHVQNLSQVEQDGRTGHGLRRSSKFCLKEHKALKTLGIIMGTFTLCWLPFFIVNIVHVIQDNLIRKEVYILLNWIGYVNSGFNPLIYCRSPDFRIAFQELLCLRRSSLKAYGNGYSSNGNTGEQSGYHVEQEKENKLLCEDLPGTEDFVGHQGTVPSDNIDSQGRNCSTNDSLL

One may read the inhibition as the drop in the measured response relative to a control, in per cent. `CC(=O)CCCCn1c(=O)c2c(ncn2C)n(C)c1=O`: the percent of DMSO control GFP in experiment [1] is 103% (inactive). Further, the GFP response vs DMSO in experiment [2] is 96.2% (inactive); in [4], 82.2% (inactive). Moreover, the percent response of DMSO control in experiment [3] was 106% (inactive). For the same compound, the GFP response, % of DMSO in experiment [5] is 97.5% (inactive). In [6], this compound displayed a double positive events of 57.8%. In addition, in experiment [6], the vesicle binding response is 162% (inactive). The inhibition in experiment [7] was 12% (inactive); in experiment [11], 4.72% (inactive); in experiment [15], -3% (inactive). Besides, in [8], the superoxide response (% of plate) is 102% (inactive). The aptamer binding inhibition in experiment [9] is 2% (inactive). Moreover, the response was -1.49% (inactive) in [10] and 0.63% (inactive) in experiment [12]. Moreover, the binding (% of control) in [13] was 95.5% (inactive). Moreover, the efflux inhibition (fraction of control) in experiment [14] is 0.49 (active). In addition, the differentiation response in experiment [16] is 20.8% (inactive).

On to `CC1(C)CC(C(CC(=O)O)c2ccccc2)CCO1` (stereo not given), for which the percent of DMSO control GFP in experiment [1] was 97.6% (inactive). Besides, the values for the GFP response vs DMSO in experiment [2] and in experiment [4] were 103% (inactive) and 109% (inactive), respectively. Also, in experiment [3], the percent response of DMSO control was 99.6% (inactive). Also, the GFP response, % of DMSO in experiment [5] is 102% (inactive). In experiment [6], this compound registered a double positive events of 58.1%. Moreover, in experiment [6], the vesicle binding response is 155% (inactive). The figures for the inhibition in experiment [7], in experiment [11] and in experiment [15] were -1.79% (inactive), 48.1% (inactive) and 2% (inactive), respectively. Further, in experiment [8], the superoxide response (% of plate) was 99.7% (inactive). Also, the aptamer binding inhibition in experiment [9] was 0% (inactive). Moreover, the results for the response in experiment [10] and in experiment [12] were -5.23% (inactive) and -5.35% (inactive), respectively. The binding (% of control) in experiment [13] was 95.7% (inactive). The efflux inhibition (fraction of control) in [14] was 0.05 (inactive). Moreover, the differentiation response in experiment [16] is 37.6% (inactive).

For the compound `CC(C)CN1CCN(Cc2cccn2-c2ccccn2)CC1CCO` (stereo not given), the percent of DMSO control GFP in [1] was 90.9% (inactive). The results for the GFP response vs DMSO in experiment [2] and in [4] were 113% (inactive) and 80.3% (inactive), respectively. In addition, the percent response of DMSO control in experiment [3] was 103% (inactive). The GFP response, % of DMSO in [5] is 95.9% (inactive). The same compound registered a double positive events in experiment [6] of 64.2%. In addition, in experiment [6], the vesicle binding response is 241% (inactive). Further, the inhibition in experiment [7] is 22.9% (inactive); in [11], -9.17% (inactive); in [15], 16% (inactive). Besides, the superoxide response (% of plate) in [8] was 114% (inactive). In addition, the aptamer binding inhibition in experiment [9] is -2% (inactive). In addition, the response in [10] was -7.51% (inactive); in [12], 74.8% (active). Besides, the binding (% of control) in [13] is 102% (inactive). Moreover, in [14], the efflux inhibition (fraction of control) was 0.48 (active). Further, the differentiation response in experiment [16] was 1.64% (inactive).

As for `O=C(COc1ccccc1)Nc1ccc2c(c1)C(=O)N(CC1CCCO1)C2=O` (stereo not given), the percent of DMSO control GFP in experiment [1] was 100% (inactive). For the same compound, the GFP response vs DMSO is 102% (inactive) in experiment [2] and 113% (inactive) in [4]. Further, the percent response of DMSO control in experiment [3] was 102% (inactive). Moreover, in experiment [5], the GFP response, % of DMSO is 106% (inactive). Further, the double positive events in experiment [6] stood at 61.5%. Besides, the vesicle binding response in [6] is 179% (inactive). Further, the inhibition in experiment [7] was 13.7% (inactive); in [11], 4.36% (inactive); in experiment [15], -12% (inactive). In addition, the superoxide response (% of plate) in experiment [8] was 110% (inactive). Further, the aptamer binding inhibition in [9] was 3% (inactive). Moreover, the results for the response in experiment [10] and in experiment [12] were 3.99% (inactive) and -0.92% (inactive), respectively. For the same compound, the binding (% of control) in [13] was 100% (inactive). Further, the efflux inhibition (fraction of control) in experiment [14] was 0.47 (active). In addition, the differentiation response in experiment [16] was -8.96% (inactive).

As for `CC(C)(C)NCC(O)COc1ccccc1C(=O)CCc1ccccc1` (stereo not given), in experiment [1], the percent of DMSO control GFP was 101% (inactive). The GFP response vs DMSO in experiment [2] is 101% (inactive); in experiment [4] it was 108% (inactive). Further, in [3], the percent response of DMSO control is 96.4% (inactive). Further, the GFP response, % of DMSO in experiment [5] was 122% (inactive). Moreover, the double positive events in experiment [6] was 60.4%. The vesicle binding response in experiment [6] was 196% (inactive). Besides, the inhibition is 44% (inactive) in experiment [7], -9.53% (inactive) in [11] and 8% (inactive) in [15]. Further, the superoxide response (% of plate) in [8] was 129% (inactive). Also, in experiment [9], the aptamer binding inhibition is -1% (inactive). Also, the response in experiment [10] was -37.6% (inactive); in experiment [12] it was -4.49% (inactive). The binding (% of control) in [13] is 104% (inactive). For the same compound, the efflux inhibition (fraction of control) in experiment [14] is 0.04 (inactive). In experiment [16], the differentiation response is 46.2% (inactive).
